Assay outcomes from PubChem.
Hits are enriched below; roughly 4.1% of the tested compounds scored in any of these assays.
BoNT-F LC inh: BoNT F light chain protease inhibition. Multiplex microsphere protease cleavage assay, flow cytometry. 0.22% of 360,000 active. inhibition, % at 10 µM; in the data active means inhibition above about 35%, passing the limit was not always enough; inconclusive means no clear call, values can overlap the other calls
Anthrax LF inh2: anthrax lethal factor protease inhibition; 0.12% of 360,000 active; AID 588501; inhibition, % at 10 µM; P15917; multiplex microsphere protease cleavage assay, LF
Bead autofluor: counter-screen for toxin protease inhibitors: compound fluorescence | 3.1% of 360,000 active | compound autofluorescence counterscreen, microsphere flow cytometry; hits give high values | fluorescence intensity (no concentration beside the values); in the data active means fluorescence intensity above about 16000; inconclusive means no clear call, values can overlap the other calls
MazF activator: MazEF (E. coli) toxin RNase activation. 0.32% of 350,000 active. FAM/BHQ RNA-DNA oligo cleavage fluorescence, 5 h. activation, % at 20 µM; in the data active means activation above about 50%
Target sequence (P0AE70 whole entry, looked up): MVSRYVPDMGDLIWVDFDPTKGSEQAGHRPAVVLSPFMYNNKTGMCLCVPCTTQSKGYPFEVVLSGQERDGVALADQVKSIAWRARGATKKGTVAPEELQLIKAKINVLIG
BoNT A protease: inhibitors of Botulinum neurotoxin A light chain protease; multiplex microsphere protease substrate cleavage, flow cytometry; inhibition, % at 10 µM; 0.17% of 360,000 active; AID 588499
VHR inh abs: DUSP3 (human) phosphatase inhibition; P51452; recombinant VHR phosphatase, pNPP absorbance; inhibition, % at 13.3 µM; 0.52% of 290,000 active; in the data active means inhibition above about 50%
Target sequence (P51452 whole entry, looked up): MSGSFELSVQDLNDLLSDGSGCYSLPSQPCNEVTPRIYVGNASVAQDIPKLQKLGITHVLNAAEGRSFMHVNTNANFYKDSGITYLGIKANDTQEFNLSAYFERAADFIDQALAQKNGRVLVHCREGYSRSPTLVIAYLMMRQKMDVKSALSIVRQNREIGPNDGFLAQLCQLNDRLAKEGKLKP
Of the large screens only hits and unclear results are named; the others gave an inactive call. Unless noted, no stated cut-off is given here; in the data, active means inhibition above about 30%; inconclusive means no clear call, values can overlap the other calls; inactive means below that.

N#Cc1nc(-c2ccc(F)cc2)oc1NCc1ccccc1	none
O=c1[nH]c(=O)n(C2OC(CO)C(O)C2O)c2c1CCCC2 (configuration not stated)	none (no result: MazF activator, VHR inh abs)
C=CCOn1c(=O)c(-c2cccs2)[n+]([O-])c2ccccc21	Bead autofluor 21222
O=C(OCC(=O)N1CCc2ccccc21)c1n[nH]c(=O)c2ccccc12	none (no result: VHR inh abs)
CCC(=O)N1CCCC(C(=O)NS(=O)(=O)c2cc(C)c(Cl)cc2C)CC1 (configuration not stated)	none (no result: MazF activator, VHR inh abs)
Cc1ccc(/C=N/NC(=O)Cc2c(F)cccc2Cl)s1	VHR inh abs 53
COn1c(SC2CCCCC2)nc2ccccc2c1=O	Bead autofluor 17818
Cc1ccc(-c2nn(-c3cc(Cl)ccc3[N+](=O)[O-])c(=O)c3ccccc23)cc1	Bead autofluor 24146
COc1ccc(C(=O)Nc2nc(OCC(F)(F)F)cnc2/C=C\c2ccccc2)c(OC)c1	none (no result: MazF activator, VHR inh abs)
COc1ccc(C#CC2=CC(=O)CC(C)(C)C2)cc1	none (no result: VHR inh abs)
Cc1ccc(NC(=O)CNC(=O)c2ccco2)cc1Cl	none
Cc1ccc(C2C(=O)N(C3CCC(C)CC3)CC(=O)N2C2CCCC2)cc1 (configuration not stated)	Bead autofluor 23411
O=C(C1CCCN1S(=O)(=O)c1cccc2cccnc12)N1CCc2ccccc21 (configuration not stated)	none
COc1ccc(CNC(=O)CSc2nc3ccccc3n2C(C)=O)cc1	none
CC(C)CC(=O)NCCc1ccncc1	Bead autofluor 22906
CCN(CCCNC(=O)C1CCC(=O)N1Cc1ccccc1Cl)c1cccc(C)c1 (configuration not stated)	Bead autofluor 30276
CCOC(=O)/C(C#N)=C/C=C1/C=CC=CN1C	BoNT-F LC inh 38, Anthrax LF inh2 inconclusive
O=C(Nc1ccc2c(c1)OCO2)c1nn(-c2ccccc2)c(=O)c2ccccc12	none
Cc1ccc2nc(NC(=O)c3ccc(NS(=O)(=O)c4cccs4)cc3)sc2c1	VHR inh abs 55.6
CC1=C(C(=O)OCC2CCCO2)C(c2cccc(C(F)(F)F)c2)C2=C(CC(c3ccco3)CC2=O)N1 (configuration not stated)	Bead autofluor 21820
Cc1ccc(C)c(NC(=O)C(OC(=O)c2cc[n+]([O-])cc2)c2ccccc2)c1 (configuration not stated)	none (no result: VHR inh abs)
COCCNC(=O)c1ccc2c(c1)NC(=O)CS2	Bead autofluor 19046
COCCCNC(=O)CSc1nc2ccccc2c(=O)n1CCCC(=O)NCC1CCCO1 (configuration not stated)	Bead autofluor 22765, BoNT A protease inconclusive
O=C(NNC(=O)c1ccccc1Br)c1cccc(Cl)c1	none
CC(=O)NCCn1c(SCC(=O)c2ccc(Cl)cc2)nc2ccccc2c1=O	Bead autofluor 21199, BoNT A protease inconclusive
O=C(c1ccco1)N1CCCN(C(=O)c2ccco2)CC1	Bead autofluor 23373
Cc1ccc(S(=O)(=O)N2CCC(C(=O)NCCCN3CCCC3=O)CC2)cc1	none (no result: VHR inh abs)
CN(C)c1ccc(-c2noc(C3CCN(S(=O)(=O)c4cccc(Cl)c4)CC3)n2)cc1	Bead autofluor 17481, BoNT A protease inconclusive
CCN(C(=O)CSc1nnc(-c2c[nH]c3ccccc23)n1C1CC1)C1CCS(=O)(=O)C1 (configuration not stated)	none (no result: VHR inh abs)
Clc1ccc(-n2c(SCc3nc4ccccc4[nH]3)nnc2-c2ccncc2)cc1	Bead autofluor 21021
CCN1CCN(c2nc3ccccn3c(=O)c2/C=C(\C#N)S(=O)(=O)c2ccccc2)CC1	BoNT-F LC inh inconclusive, Anthrax LF inh2 33, BoNT A protease inconclusive
CCCn1[nH]cc(SC)c(=O)c1=O	Bead autofluor 16432, BoNT A protease inconclusive
CCOc1ccc(NC(=O)CC(Cc2cc(C)cc(C)c2)C(=O)O)cc1 (configuration not stated)	BoNT-F LC inh inconclusive, VHR inh abs 53
O=C(NCCC(=O)N1CCCC(C(F)(F)F)C1)c1ccc(Br)cc1 (configuration not stated)	none
O=C(c1cccn2c(=O)c3ccc(Cl)cc3nc12)N1CCC2(CC1)OCCO2	none
CCOC(=O)C1=C(N)Oc2cc(C)oc(=O)c2C12C(=O)N1c3c(cc(OC)cc32)C(C)=CC1(C)C (configuration not stated)	Bead autofluor 23174, BoNT A protease inconclusive
O=C1CCCCC(=O)N(c2ccccc2)c2ccccc21	Bead autofluor 16379
O=C(COC(=O)c1nc(Cl)ccc1Cl)NC1CCCCC1	none (no result: VHR inh abs)
CN(c1ccc(C(=O)NCc2ccc3c(c2)OCO3)cc1)S(=O)(=O)c1ccccc1	none
C/C(=C\C(=O)Nc1nccs1)c1ccccc1	Bead autofluor 17209, BoNT A protease inconclusive
CCN(CC)C(=O)CSc1nc2c(sc(=S)n2-c2ccccc2)c(=O)n1Cc1ccco1	Bead autofluor 21125
Nc1cc(=O)[nH]c2ncnn12	none (no result: VHR inh abs)
CCCCOC(=O)Nc1nnc(COc2ccccc2)s1	Bead autofluor 16850
CC(C)CN(C(=O)CSc1n[nH]c(-c2cccs2)n1)C1CCS(=O)(=O)C1 (configuration not stated)	none (no result: BoNT-F LC inh, Anthrax LF inh2, Bead autofluor, BoNT A protease, VHR inh abs)
Nc1nnnn1CC(=O)OCc1cccc(Br)c1	Bead autofluor 23207, BoNT A protease inconclusive
CC(=O)NCCn1c(SCC(=O)NCc2ccco2)nc2ccccc2c1=O	Bead autofluor 17328
CCCCOC(=O)CCCN1C(=O)/C(=C2\SC(=S)N(CCCC(=O)OCCCC)C2=O)SC1=S	Anthrax LF inh2 45, BoNT A protease 65
Cc1ccc(CNC(=O)[C@H]2O[C@@H](n3cnc4c(N)ncnc43)[C@H](O)[C@@H]2O)o1	none (no result: MazF activator, VHR inh abs)
COn1c(-c2ccccc2)c(C=O)c2ccccc21	BoNT-F LC inh inconclusive, Bead autofluor 37117
C=CCn1c(CCNC(=O)c2ccc(Cl)c(Cl)c2)nnc1SCCOc1ccc(OC)cc1	Bead autofluor 21454, BoNT A protease inconclusive
NS(=O)(=O)c1ccc(CCNC(=O)c2ccccc2Cc2ccccc2)cc1	none
COc1ccc(C2C(C(=O)N3CCOCC3)=C(C)NC3=C2C(=O)CC(C)(C)C3)cc1O (configuration not stated)	Bead autofluor 23700
O=C(NCCN1CCN(c2ccccc2Cl)CC1)Nc1ccccc1	none
COc1ccc(-c2ccc(-c3nnc(-c4cc(OC)ccc4OC)o3)cc2)cc1	Bead autofluor 22687, BoNT A protease inconclusive
COc1cc(NC(=O)Cn2c(C)cc3ccccc3c2=O)cc(OC)c1OC	none
CC1CCc2c(sc(NC(=O)CSc3nc(N)cc(=O)[nH]3)c2C(N)=O)C1 (configuration not stated)	BoNT-F LC inh inconclusive, Anthrax LF inh2 inconclusive, BoNT A protease inconclusive (no result: VHR inh abs)
Cc1ccc(C(=O)C2CCN(CC(=O)NCc3ccc(F)cc3)CC2)cc1	VHR inh abs 53.3
COc1ccc(NC(=O)N2CCn3c2nc2ccccc23)cc1	Bead autofluor 19709
COCCn1c(SCc2csc(-c3ccccc3)n2)nc2ccccc21	Bead autofluor 22786, BoNT A protease inconclusive
CC1C(=O)N(Cc2cn(Cc3ccco3)nn2)CCS(=O)(=O)N1Cc1ccc(-c2ccccc2C(F)(F)F)cc1 (configuration not stated)	none (no result: MazF activator, VHR inh abs)
CCCC/C=C1/CCC(CN(C)C)C1=O (configuration not stated)	none (no result: VHR inh abs)
Cc1ccc(OCc2nnc(SCC(=O)Nc3cc(C)on3)n2C)cc1	Bead autofluor 21396
O=S1(=O)CC(N2CCN(c3ccccn3)CC2)CN1C1CCCCC1 (configuration not stated)	none (no result: MazF activator, VHR inh abs)
CN(CC(=O)Nc1cccc(F)c1)C(=O)c1ccccc1CCc1ccccc1	none (no result: VHR inh abs)
Cn1c(=O)c2c(nc(OC3CCCC3)n2C)n(C)c1=O	none (no result: VHR inh abs)
Cc1cc2cc(C)c3nnc(SCc4ccccn4)n3c2cc1C	none
COC(=O)COc1ccc(S(=O)(=O)NCc2cccnc2)cc1C	Bead autofluor 17503
